Data reported in PubChem BioAssay (NCI).
The panel holds about 79,000 compounds, 15% with a hit somewhere; the sample as a whole holds those more often. The source made the active and inactive calls. Rule as the data show it: active = growth inhibition above about 70%; inactive = the rest.

What was measured:
[1] = NCI Yeast Anticancer Drug Screen. Data for the rad50 strain (AID 155);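 also: 0% = growth of vehicle-only cultures of the same strain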; details: S. cerevisiae rad50 strain growth inhibition; at 50.0 µM; stronger effect = higher value
Summary of the method: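 Genetically altered yeast (DNA repair pathway); compound treatment; growth inhibition vs vehicle ctrl.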

[2] = NCI Yeast Anticancer Drug Screen. Data for the mec2-1 strain (AID 157); details: S. cerevisiae mec2-1 strain, at 50.0 µM, stronger effect = higher value
Summary of the method: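 Yeast mec2-1 mutant treated with compound. Readout: growth inhibition vs vehicle controls.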

[3] = NCI Yeast Anticancer Drug Screen. Data for the sgs1 mgt1 strain (AID 161);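 also: 0% = growth of cultures given vehicle only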; details: S. cerevisiae sgs1 mgt1 strain, at 50.0 µM, stronger effect = higher value
Summary of the method: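 Inhibition of yeast growth, normalised to vehicle-treated controls, is reported for a strain bearing genetic alterations in DNA damage repair.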

[4] = NCI Yeast Anticancer Drug Screen. Data for the cln2 rad14 strain (AID 165);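 also: 0% = growth equal to vehicle treated cultures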; details: S. cerevisiae cln2 rad14 strain, at 50.0 µM, stronger effect = higher value
Summary of the method: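 cln2 rad14 yeast strain; compound exposure; growth inhibition read vs vehicle controls.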

[5] = NCI Yeast Anticancer Drug Screen. Data for the bub3 strain (AID 167); details: S. cerevisiae bub3 mutant strain, at 50.0 µM, stronger effect = higher value
Summary of the method: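 Yeast carrying a defined mutation is treated with each compound, and growth is compared with that of vehicle-exposed cells to give inhibition.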

[6] = NCI Yeast Anticancer Drug Screen. Data for the mlh1 rad18 strain (AID 175); details: S. cerevisiae mlh1 rad18 strain growth inhibition; at 50.0 µM; stronger effect = higher value
Summary of the method: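 Yeast w/ defined DNA-repair lesions; compound exposure; growth vs vehicle controls → % inhibition.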

Measured: growth inhibition

O=C1c2ccccc2-c2c1c1ccccc1c(=O)n2Cc1ccco1
inactive: [1] 16.1% | [2] -29.2% | [3] -2.8% | [4] 8.85% | [5] -11.2% | [6] -18.9%

COC(=O)/C(C#N)=C1\CCC(OC)N1 (stereo unspecified)
inactive: [1] -4.25% | [2] 6.95% | [3] -21.2% | [4] 3.7% | [5] -13.1% | [6] -24.9%

O=[N+]([O-])C1(CO)COC2(OC1)c1ccccc1-c1ccccc12
inactive: [1] 0.5% | [2] -7.2% | [3] -21.6% | [4] 11.8% | [5] -26.8% | [6] -0.25%

CCN(CC)CCC(=O)c1ccc(Oc2ccc(Cl)cc2)cc1
active: [1] 96.8% | [2] 83.8% | [3] 99% | [4] 80.2% | [5] 98.9% | [6] 99.2%

CCC(CC)COC(=O)c1ccccc1C
inactive: [1] 7.45% | [2] -0.15% | [3] -0.85% | [4] -27.1% | [5] 15.4% | [6] 0.6%

O=[N+]([O-])c1ccc2c(c1)/C(=N/O)CCC2
inactive: [1] 0.5% | [2] -0.55% | [3] 1.05% | [4] -86.4% | [5] -15.8% | [6] 4.05%

Cc1ccc(C(CCl)c2ccc(C)cc2)cc1
inactive: [1] -18.1% | [2] -1.45% | [3] -0.35% | [4] -36.5% | [5] -21.5% | [6] -2.95%

O=C=Nc1ccc(Cc2ccc(N=C=O)cc2)cc1
inactive: [1] -13.7% | [2] 6.7% | [3] -7.45% | [4] -15.2% | [5] -23.9% | [6] -36.5%

CCOC(=O)c1ccc(CSc2ccc(OC)cc2)cc1
active: [1] 86.9% | [2] 75.7% | [3] 86.4% | [4] 76.5% | [5] 80.5% | [6] 78.6%

OC1(c2ccccc2)CCN(C/C=C/c2ccccc2Cl)CC1
active: [3] 70.1% | [4] 77.1% | [6] 85.8%
inactive: [1] 66.1% | [2] 53.9% | [5] 57.6%

O=C(NC(Nc1ccc(F)cc1)(C(F)(F)F)C(F)(F)F)C(C(F)(F)F)C(F)(F)F
active: [1] 87.4% | [2] 88.6% | [3] 91.8% | [4] 92.2% | [5] 90.7% | [6] 93.2%

CSc1nc2nc(C)c(C)nc2c(=O)[nH]1
inactive: [1] -21.9% | [2] -19.4% | [3] -43.5% | [4] 3.9% | [5] -0.75% | [6] -32%

COCC(=O)Nc1ccccc1
inactive: [1] -13.5% | [2] 6.05% | [3] 2.1% | [4] 1.55% | [5] 6.8% | [6] -6%

COC1OC(C(=O)O)C(O)C(O)C1O (stereo unspecified)
inactive: [1] 6.75% | [2] -21.1% | [3] -2.6% | [4] -4% | [5] -17.6% | [6] 8.3%

COC(=O)C1OC1(C)c1ccccc1 (stereo unspecified)
inactive: [1] 2.3% | [2] 4.6% | [3] -0.25% | [4] -0.35% | [5] -1.95% | [6] -2.55%

CC1(C)N=C(N)N=C(N)N1c1ccc(NC(=O)Nc2ccccc2)cc1
inactive: [1] 16.6% | [2] -13.2% | [3] 16.1% | [4] -43.2% | [5] -2.35% | [6] 10.3%

CCCOC1OC(CS(=O)(=O)O)C(OC(C)=O)C(OC(C)=O)C1OC(C)=O (stereo unspecified)
inactive: [1] 3.25% | [2] 3.1% | [3] 8.4% | [4] 18% | [5] 2.4% | [6] 5.95%

COc1cc(/C=C/C(=O)c2sc(-n3nc(-c4ccccc4)cc3-c3ccccc3)nc2C)ccc1O
inactive: [1] 6% | [2] -13.6% | [3] -34.4% | [4] 4.9% | [5] 26.4% | [6] -10%

c1ccc2c(c1)NC(SSC1Nc3ccccc3S1)S2 (stereo unspecified)
inactive: [1] -2.4% | [2] -21.1% | [3] -2.65% | [4] -0.55% | [5] -11.1% | [6] 1.65%

OB(O)c1cccc(B(O)O)c1
inactive: [1] -4.2% | [2] -28.7% | [3] -3% | [4] -7.45% | [5] -21.9% | [6] -10.1%

O=C(CC(c1ccccc1)C1CCCC1=O)c1ccccc1 (stereo unspecified)
inactive: [1] 11.1% | [2] 1.65% | [3] 17.6% | [4] -21.3% | [5] 6.1% | [6] 17.1%

O=C(CCl)Nc1ccc(O)c2ccccc12
inactive: [1] 14.8% | [2] 4.65% | [3] 7.45% | [4] 9.95% | [5] 5.85% | [6] 36.8%

O=C(CCN1CCCCC1)C(O)(c1ccccc1)c1ccccc1
inactive: [1] 19.2% | [2] -2% | [3] 24.7% | [4] -6.05% | [5] -10.4% | [6] 14.2%

C=C1CC[C@@H]2C(C)(C)CCC[C@@]2(C)[C@@H]1Cc1cc(O)ccc1O
active: [1] 86.8% | [2] 88.6% | [3] 87% | [4] 87.2% | [5] 87.9% | [6] 87.5%

NC(=O)NCCCC1NC(=S)N(c2ccccc2)C1=O (stereo unspecified)
inactive: [1] -3.35% | [2] -4.35% | [3] -3.2% | [4] -2.95% | [5] 23.9% | [6] 34%

COc1ccc(C2CC(c3ccccc3)=Nc3ccccc3S2)cc1OC (stereo unspecified)
inactive: [1] 0.25% | [2] -26.3% | [3] 11.7% | [4] 4.15% | [5] 2.4% | [6] 3.75%

COc1ccc([N+](=O)[O-])c2ccc(=O)oc12
inactive: [1] -9.9% | [2] 5.2% | [3] -4.1% | [4] -0.35% | [5] 4.75% | [6] 9.9%

Cc1ccccc1/C=C1/N=C(c2ccccc2)OC1=O
inactive: [1] -27.3% | [2] -17.4% | [3] -19.7% | [4] 0.9% | [5] -14.4% | [6] -6.85%

CCOC(=O)N/N=C(\CC)NO
inactive: [1] 2.45% | [2] 1.35% | [3] -7.7% | [4] -7% | [5] 12.8% | [6] 5.7%

O=[N+]([O-])c1cc(Cl)cc2c1nc(NCCCO)c1ccccc12
inactive: [1] -0.8% | [2] 7.35% | [3] -0.3% | [4] -7.95% | [5] -7.65% | [6] 27.9%

COc1cc(-c2ccc(Br)[nH]2)[nH]c1C=NCC(C)C
inactive: [5] 69%
active: [1] 78.5% | [2] 78.5% | [3] 78.8% | [4] 78.2% | [6] 86.7%

Cc1ccc(S(=O)(=O)NC2CC3(C)CCC2C3(C)C)cc1 (stereo unspecified)
inactive: [1] -0.6% | [2] -20.4% | [3] -5.55% | [4] -46.1% | [5] 14.8% | [6] -4.45%

CN(C)C=Nc1ccn(C2CC(F)C(CO)O2)c(=O)n1 (stereo unspecified)
inactive: [1] 4.55% | [2] 13.2% | [3] -22.4% | [4] -7.85% | [5] 8.8% | [6] 13%

COC(=O)c1ccc(C(=O)OC)c2nc3cc(Cl)ccc3nc12
inactive: [1] -7.05% | [2] -10.2% | [3] -35.5% | [4] -29.2% | [5] -10.6% | [6] -40.1%

O=c1[nH]c(=S)[nH]c2ncn(C3OC(CO)C(O)C3O)c12 (stereo unspecified)
inactive: [1] -13.4% | [2] -3.85% | [3] -8.15% | [4] -9.6% | [5] 5.65% | [6] -0.6%

O=C(O)Cn1c[n+](NC(=O)Cc2ccccc2)cn1
inactive: [1] -19.6% | [2] -25.4% | [3] -25% | [4] -41.8% | [5] -34.5% | [6] -10.8%

COC(=O)c1cc(-c2ccncc2)[nH]c(=O)c1C#N
inactive: [1] -5.05% | [2] -32.1% | [3] -33.9% | [4] -18.1% | [5] -15.2% | [6] -19.9%

CCOC(=O)/C(C#N)=C/Nc1ccncc1
inactive: [1] 2.95% | [2] -12.4% | [3] 16.2% | [4] 11.6% | [5] 4.25% | [6] 16%

Cc1ccc(N2C(=O)ON(c3ccccc3)C2c2ccccc2)cc1 (stereo unspecified)
inactive: [1] 3.6% | [2] -5.8% | [3] -4.45% | [4] 5.9% | [5] 12.4% | [6] -15.9%

N#Cc1ccc(S(=O)(=O)c2ccc(C#N)cc2)cc1
inactive: [1] 1% | [2] -17.6% | [3] 11.3% | [4] 24.4% | [5] 12% | [6] -19.4%

CCN(CC)CCN(C(=Nc1ccccc1)N1CCOCC1)c1ccccc1
inactive: [1] -19.8% | [2] -40.5% | [3] 3.6% | [4] -3.8% | [5] 4.8% | [6] -11.9%
